# Measured values taken from PubChem BioAssay AID1347418 (Sanford-Burnham Center for Chemical Genomics, 2020).
# Among all 1,300 compounds or so, about 750 (58%) were called active. The list shows a part of the results. Unmarked numbers belong to inactive results.
# Target: Sulfhydryl oxidase 1 (Homo sapiens) (UniProt O00391)
# Assay: inhibition of human sulfhydryl oxidase QSOX1 – biochemical, ROS-Glo H2O2 luminescence, HTS, primary screen (AID 1347418)
# Conditions: recombinant QSOX1, ROS-Glo H2O2 luminescence; at 12.5 µM; active compounds read high; active = any value above zero
# Sequence of Sulfhydryl oxidase 1 (Homo sapiens) (O00391 whole entry, looked up): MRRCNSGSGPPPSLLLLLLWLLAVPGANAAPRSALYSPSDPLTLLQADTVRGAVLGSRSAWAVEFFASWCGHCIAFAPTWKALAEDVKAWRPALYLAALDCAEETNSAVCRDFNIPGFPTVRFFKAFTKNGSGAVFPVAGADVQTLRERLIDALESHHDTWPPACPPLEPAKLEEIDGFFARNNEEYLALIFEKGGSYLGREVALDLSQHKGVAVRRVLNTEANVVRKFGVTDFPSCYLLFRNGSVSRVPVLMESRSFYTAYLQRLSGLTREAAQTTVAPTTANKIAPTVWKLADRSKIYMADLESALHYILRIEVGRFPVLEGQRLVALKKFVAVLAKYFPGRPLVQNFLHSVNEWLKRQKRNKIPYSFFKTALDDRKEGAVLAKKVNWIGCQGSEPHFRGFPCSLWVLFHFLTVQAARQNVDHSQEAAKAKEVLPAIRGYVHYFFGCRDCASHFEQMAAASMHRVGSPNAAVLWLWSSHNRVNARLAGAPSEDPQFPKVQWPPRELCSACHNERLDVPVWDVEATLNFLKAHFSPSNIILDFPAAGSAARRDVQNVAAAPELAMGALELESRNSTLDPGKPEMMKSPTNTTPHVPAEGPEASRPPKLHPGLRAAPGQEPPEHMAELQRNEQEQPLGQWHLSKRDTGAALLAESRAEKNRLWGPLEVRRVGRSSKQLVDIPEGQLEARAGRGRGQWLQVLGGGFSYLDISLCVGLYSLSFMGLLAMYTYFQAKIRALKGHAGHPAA
row,SMILES,inhibition
1,O=C1NCN(c2ccccc2)C12CCN(CCCC(c1ccc(F)cc1)c1ccc(F)cc1)CC2,-2.5%
2,O=c1c(O)c(-c2cc(O)c(O)c(O)c2)oc2cc(O)cc(O)c12,25.8% (active)
3,OCCN1CCN(CC/C=C2/c3ccccc3Sc3ccc(C(F)(F)F)cc32)CC1,0.6% (active)
4,CC(CCc1ccccc1)NCC(O)c1ccc(O)c(C(N)=O)c1 (configuration not stated),2.1% (active)
5,O=c1c2ccccc2nc2n1CCc1c-2[nH]c2ccccc12,5% (active)
6,CCN(CC)CCOC(=O)c1cc(Cl)c(N)cc1OC,-5.7%
7,CCCOC(=O)c1c(-c2ccccc2)nc(CC)c(C(=O)SCC)c1CCC,-3.6%
8,C[C@H](CS)C(=O)N1CCC[C@H]1C(=O)O,0.1% (active)
9,O=c1c(-c2ccc(O)cc2)coc2cc(O)cc(O)c12,-5.9%
10,CCCCCCCCCC[Si](C)(C)CCC(=O)NC(Cc1ccc(C)cc1)c1ccccc1 (configuration not stated),0.6% (active)
11,COc1ccc(/C=C/C(=O)Nc2ccccc2C(=O)O)cc1OC,23.4% (active)
12,COc1cc(N)c(Cl)cc1C(=O)OCCN1CCCCC1,0.5% (active)
13,NO,-19.9%
14,COc1cc2c(CCNC(C)=O)c[nH]c2cc1O,45.2% (active)
15,Nc1ccc(S(=O)(=O)Nc2ccnn2-c2ccccc2)cc1,-1.7%
16,CO[C@@]1(NC(=O)CSCC#N)C(=O)N2C(C(=O)O)=C(CSc3nnnn3C)CS[C@@H]21,0.7% (active)
17,CN=C(N)NCCC[C@H](N)C(=O)O,-2.7%
18,Cc1nc2c([nH]1)c(=O)n(C)c(=O)n2Cc1ccco1,-1.4%
19,Clc1ccc(N2CCN(Cc3c[nH]c4ncccc34)CC2)cc1,24.1% (active)
20,CCCOc1ccccc1-c1nc2n[nH]nc2c(=O)[nH]1,-3%
21,COC(=O)C1=C(C)NC(C)=C([N+](=O)[O-])C1c1ccccc1C(F)(F)F (configuration not stated),-3.4%
22,Nc1nc(N)c2nc(-c3ccccc3)c(N)nc2n1,-0.8%

row,SMILES,inhibition
1,CN1CCN2c3ccccc3Cc3ccccc3C2C1 (configuration not stated),-1.9%
2,OC(CCN1CCCCC1)(c1ccccc1)C1CC2C=CC1C2 (configuration not stated),2.7% (active)
3,Nc1nc2c(ncn2COC(CO)CO)c(=O)[nH]1,0.2% (active)
4,N[C@H](C(=O)O)c1cc(O)cc(O)c1,-6.1%
5,Oc1cc(O)c2c(c1)O[C@H](c1ccc(O)c(O)c1)[C@@H](O)C2,12.2% (active)
6,CCC1C(=O)OCC1Cc1cncn1C (configuration not stated),5.6% (active)
7,NCC(O)c1ccc(O)c(O)c1 (configuration not stated),7.1% (active)
8,O=C(O)C1=CCCN(CCON=C(c2ccccc2)c2ccccc2)C1,1.1% (active)
9,NC(CO)C(=O)NNCc1ccc(O)c(O)c1O (configuration not stated),25.6% (active)
10,COc1ccc2c(c1)CCC1C2CC[C@@]2(C)C1CC[C@@H]2NCCCCCCN1C(=O)CCC1=O (some centres not stated),-2.7%
11,CN(C)CCC(c1ccc(Cl)cc1)c1ccccn1 (configuration not stated),2.8% (active)
12,CCOC(=O)Nc1ccc(NCc2ccc(F)cc2)nc1N,9.8% (active)
13,O=c1cc(-c2ccc(O)cc2)oc2cc(O)cc(O)c12,15.3% (active)
14,Nc1ccn([C@H]2CC[C@@H](CO)O2)c(=O)n1,-3.2%
15,NC(N)=N[C@@H](CCC(=O)O)C(=O)O,0.9% (active)
16,NC(N)=Nc1nc(CSCC/C(N)=N/S(N)(=O)=O)cs1,0.1% (active)
17,Cc1nn(-c2ccccc2)c(C)c1C=NN1CCN(Cc2ccccc2)CC1,5.8% (active)
18,COc1ccc(CCn2nnnc2C2(c3ccc(C)cc3)CC2)cc1,0.5% (active)
19,Cn1cnc([N+](=O)[O-])c1Sc1ncnc2nc[nH]c12,0.2% (active)
20,CCCN(CCC)CCc1cccc2c1CC(=O)N2,1.5% (active)
21,C[C@]12CC[C@@H]3c4ccc(O)cc4C[C@@H](CCCCCCCCCS(=O)CCCC(F)(F)C(F)(F)F)[C@H]3[C@@H]1CC[C@@H]2O (some centres not stated),-4.8%
22,CN(C)CCCO[C@@H]1[C@H]2OC(C)(C)O[C@H]2O[C@@H]1C(O)CO (some centres not stated),1.3% (active)

row,SMILES,inhibition
1,NS(=O)(=O)c1cc2c(cc1Cl)NCNS2(=O)=O,-0.5%
2,Cc1c(OCC(F)(F)F)ccnc1CS(=O)c1nc2ccccc2[nH]1 (configuration not stated),-0.2%
3,O=c1[nH]ccc2c(O)cccc12,4.1% (active)
4,CCCCC[C@H](CC(=O)NO)C(=O)N[C@H](C(=O)N1CCC[C@H]1CO)C(C)C,-6.2%
5,Nc1ncnc2c1c(I)cn2[C@@H]1C[C@H](N)[C@@H](O)[C@H]1O,2.7% (active)
6,CC1(C)CCC2=C(O1)c1ccccc1C(=O)C2=O,40.5% (active)
7,NCCCNCCCCNCCCN,-1.8%
8,CNC1(C)C2CCC(C2)C1(C)C (configuration not stated),-2%
9,Nc1nc2c(ncn2[C@@H]2O[C@H](CO)[C@@H](O)[C@@H]2O)c(=O)[nH]1,-3.6%
10,C[C@H]1c2cccc(O)c2C(O)=C2C(=O)[C@]3(O)C(O)=C(C(N)=O)C(=O)[C@@H](N(C)C)[C@@H]3[C@@H](O)[C@@H]21,-1.5%
11,NC12CC3CC(CC(C3)C1)C2,-0.1%
12,CC(C)Cc1ccc(C(C)C(=O)O)cc1 (configuration not stated),5.8% (active)
13,NC1(C(=O)O)CC1,5.5% (active)
14,CCCn1c(=O)c(C)cn2nc(N)nc12,4.5% (active)
15,CNC(=O)c1cc2c(cn1)[nH]c1ccccc12,-3.2%
16,CC(C)(C)[C@]1(O)CCN2C[C@H]3c4ccccc4CCc4cccc(c43)[C@@H]2C1,-0.1%
17,CCCCS(=N)(=O)CCC(N)C(=O)O (configuration not stated),5.6% (active)
18,C[C@]12C[C@H](O)[C@H]3[C@@H](CCC4=CC(=O)CC[C@@]43C)[C@@H]1CC[C@@H]2C(=O)CO,1% (active)
19,COc1cc(CC(=O)O)ccc1O,11% (active)
20,CCCCCCCCCCCCCCCCCCNC(=O)OCC(COP(=O)([O-])OCC[n+]1ccsc1)OC (configuration not stated),-4.6%
21,N#C/C(=C\c1ccc(O)c(O)c1)C(=O)NCc1ccccc1,26.3% (active)
22,O=C(O)/C=C/C(O)c1ccc(Cl)cc1 (configuration not stated),-2.6%

row,SMILES,inhibition
1,O=C(O)c1cccnc1C(=O)O,-3%
2,O=C(CCc1ccc(O)cc1)c1c(O)cc(O)cc1O,6.2% (active)
3,Cc1ccc(C(=O)Nc2ccc(S(=O)(=O)[O-])c3c2C(S(=O)(=O)[O-])=[C+]C(S(=O)(=O)O)=[C+]3)cc1NC(=O)c1cccc(NC(=O)Nc2cccc(C(=O)Nc3cc(C(=O)Nc4ccc(S(=O)(=O)[O-])c5c4C(S(=O)(=O)[O-])=[C+]C(S(=O)(=O)O)=[C+]5)ccc3C)c2)c1,-5.3%
4,Cn1ccc2cc3c(cc21)CCN3C(=O)Nc1cccnc1,-2.2%
5,COc1cccc(OC)c1OCCNCC1COc2ccccc2O1 (configuration not stated),1.9% (active)
6,NC(=Nc1ccccc1)NC(=O)c1nc(Cl)c(N)nc1N,-0.3%
7,CCCCCCCCCCCCCCSCC(=O)O,-7.6%
8,O=C(C1CCCCC1)N1CC(=O)N2CCc3ccccc3C2C1 (configuration not stated),1.7% (active)
9,CCN(c1nc(N)c(C(=O)N=C(N)N)nc1Cl)C(C)C,-3.8%
10,c1ccc2c(c1)CC(N1CCN(c3cccc4c3OCCO4)CC1)C2,4.5% (active)
11,CCCCCCCC/C=C\CCCCCCCC(=O)NCCc1ccc(O)c(O)c1,-7.8%
12,C=C/C(C)=C/[C@@]1(C)SC(=O)C(C)=C1O,-4.2%
13,CN(C)[C@@H]1C(=O)C(C(N)=O)=C(O)[C@@]2(O)C(=O)C3=C(O)c4c(O)ccc(Cl)c4[C@@H](O)[C@H]3C[C@@H]12,9.5% (active)
14,NC(=O)CNCCC(c1ccccc1)c1ccccc1,2.2% (active)
15,Nc1ccn([C@@H]2O[C@H](CO)[C@@H](O)C2O)c(=O)n1 (some centres not stated),6% (active)
16,CCCCCCN(CCCCCC)C(=O)Cc1c(-c2ccc(F)cc2)[nH]c2ccccc12,-2.9%
17,O=C(O)[C@@H]1C[C@@H](C(=O)O)N1,-2.9%
18,COc1cc2nc(N3CCN(C(=O)C4CCCO4)CC3)nc(N)c2cc1OC (configuration not stated),0.3% (active)
19,CN1CCC(=C2c3ccccc3CC(=O)c3sccc32)CC1,0.8% (active)
20,CC[N+](CC)(CC)CC,0.9% (active)
21,CN(C)CCCN1c2ccccc2Sc2ccc(Cl)cc21,39.2% (active)
22,O=C(O)CC1CCCc2ccccc2C1O (configuration not stated),-2.6%

row,SMILES,inhibition
1,CN(C)C(=O)n1nnnc1Cc1ccc(-c2ccccc2)cc1,5.2% (active)
2,NS(=O)(=O)C1=[C+]C=[C+]c2c1c([N+](=O)[O-])cc1nc([O-])c([O-])nc21,-4.9%
3,O=C1NC(=O)/C(=C/c2ccc3c(c2)OC(F)(F)O3)S1,-1.5%
4,O=c1[nH]c2ccccc2c2ccccc12,-9.8%
5,NCCC1CCCC(CCN)N1 (configuration not stated),-5.7%
6,C[C@@H](NCCc1ccc(O)cc1)[C@@H](O)c1ccc(O)cc1,3.9% (active)
7,Clc1ccc(N2CCN(Cc3cc4ccccn4n3)CC2)cc1,21.7% (active)
8,CN1C[C@H](C(=O)N[C@]2(C)O[C@@]3(O)[C@@H]4CCCN4C(=O)[C@H](Cc4ccccc4)N3C2=O)C[C@@H]2c3cccc4[nH]cc(c34)C[C@H]21,10% (active)
9,NC(N)=NCCCCN=C(N)N,7.2% (active)
10,COc1nc(C)nc(Cl)c1NC1=NCCN1,-8.3%
11,CC[C@@H]1Cc2cc(O)ccc2C2=C1c1ccc(O)cc1C[C@H]2CC,41.5% (active)
12,Cc1cnc(C(=O)NCCc2ccc(S(=O)(=O)NC(=O)NC3CCCCC3)cc2)cn1,5.4% (active)
13,NC(N)=NC(N)=Nc1ccccc1,-4.7%
14,CCN(CC)CCNC(=O)c1ccc(N)cc1,-7.4%
15,O=C(O)/C=C/c1cnc[nH]1,1% (active)
16,CC(=O)C(C)=O,2.1% (active)
17,[N-]=[N+]=Nc1ccc(C(=O)CSC[C@H](NC(=O)CC[C@H](N)C(=O)O)C(=O)NCC(=O)O)cc1,6.8% (active)
18,COc1ccc2cc([C@H](C)C(=O)O)ccc2c1,-0.6%
19,O=c1c(O)c(-c2ccc(O)cc2O)oc2cc(O)cc(O)c12,41.5% (active)
